IL1B secr inh: inflammasome signaling inhibition, IL-1 beta readout; THP-1 LPS/ATP IL-1B secretion, AlphaLISA, 16 h; hits give low values; activity change, % at 57.5 µM; actives 4.7% (n = 360,000); in the data active = activity change below about -50%; inconclusive = mostly about -30% to -49%
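THP-1 cells pretreated 1 hr with compounds (up to 57.5 uM final), then stimulated with LPS (250 ng/mL final) plus ATP (1.25 mM final); secreted IL-1B measured by AlphaLISA after 16 hr, decreased signal indicating inhibition.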
DT40 TDP1 CPT: growth inhibition of DT40 Tdp1-/-;hTDP1 cells with camptothecin (screen for TDP1 inhibitors) | chicken DT40 Tdp1-/-;hTDP1 cells + 20 nM CPT, ATP luminescence, 48 h | Potency, µM (highest dose often 46.2 µM), hits mostly inhibitors | actives 12% (n = 420,000) | AID 686979; also: nearly all actives have a fitted effect of over 55% in size
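Chicken DT40 Tdp1-/- cells complemented with human TDP1, 400 cells/well, exposed to compounds plus 20 nM camptothecin for at least 48 h at 37 C; viability read as ATP content by CellTiter-Glo luminescence.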
DT40 TDP1 no CPT: qHTS for Inhibitors of human tyrosyl-DNA phosphodiesterase 1 (TDP1): qHTS in cells in absence of CPT; Potency, µM (doses to about 46.2 µM), actives largely listed as inhibitors; AID 686978, 2013; actives 15% (n = 420,000); DT40 Tdp1-/- hTDP1 cells, no CPT, ATP luminescence, 48 h; also: nearly all actives have a fitted effect of over 55% in size
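Seeded 400 DT40-hTDP1 cells/well (vehicle DMSO, no 20 nM CPT); pinned compounds; ≥48 hr at 37 °C; CellTiter-Glo luminescence as viability measure.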
TGFb SMAD3 inh: inhibitors of TGF-b signaling | HepG2 CAGA-GFP TGF-b/SMAD3 reporter, GFP fluorescence, 18 h; TGF-beta stimulated, 500 pg/mL final | Potency, µM (highest dose often 46.1 µM), hits mostly inhibitors | actives 1.2% (n = 410,000); also: nearly all actives have a fitted effect of over 65% in size
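GFP signal (ex488/em500-530) from TGF-beta-stimulated HEPG2 CAGA-GFP cells, 500 pg/mL final, 18 h at 37 degrees C in DMEM plus 1% FBS, normalized to unstimulated and DMSO-stimulated controls.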
HepG2 viability: HepG2 cytotoxicity, counter-screen for TGF-b inhibitors. HepG2 CAGA-GFP viability, ATP luminescence, 18 h. Potency, µM (titrated, usually from 46.1 µM), usual class: cytotoxic. actives 0.76% (n = 410,000). AID 588856
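CellTiter-Glo luminescence gave cytotoxicity after 18 hours at 37 degrees C. The cells were HepG2 CAGA-GFP in 1% FBS DMEM, stimulated with 500 pg/mL TGF-beta after compound addition. %Activity was normalised to no-cell wells (complete cell-killing) and DMSO (no toxicity), and curves were fitted and classified.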
ASM inhibitor: inhibitors of human secretory acid sphingomyelinase. actives 0.006% (n = 340,000). Potency, µM (series often up to 57.5 µM), most hits filed as inhibitors. P17405. placental ASM, HMU-PC fluorogenic substrate, 60 min
Target sequence (P17405 47-631 limits assumed): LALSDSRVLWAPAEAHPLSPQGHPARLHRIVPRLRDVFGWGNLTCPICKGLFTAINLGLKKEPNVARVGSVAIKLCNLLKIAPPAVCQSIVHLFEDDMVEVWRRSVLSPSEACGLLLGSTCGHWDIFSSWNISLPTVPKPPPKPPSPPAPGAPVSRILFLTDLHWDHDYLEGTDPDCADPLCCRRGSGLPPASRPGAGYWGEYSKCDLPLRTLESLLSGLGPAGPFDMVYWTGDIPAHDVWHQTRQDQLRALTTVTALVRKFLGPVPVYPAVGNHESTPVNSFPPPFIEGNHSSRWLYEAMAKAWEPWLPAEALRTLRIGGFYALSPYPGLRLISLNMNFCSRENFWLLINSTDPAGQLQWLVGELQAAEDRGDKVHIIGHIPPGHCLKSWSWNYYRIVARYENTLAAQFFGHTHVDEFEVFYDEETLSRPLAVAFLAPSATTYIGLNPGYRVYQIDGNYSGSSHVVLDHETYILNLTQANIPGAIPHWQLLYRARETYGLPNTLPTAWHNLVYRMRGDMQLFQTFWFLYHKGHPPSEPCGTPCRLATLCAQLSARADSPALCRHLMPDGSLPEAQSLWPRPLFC
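Fluorescence read-out (Ex 386 nm, Em 447 nm) after stopping the reaction at pH 10. Enzyme: ASM from human placenta; substrate HMU-PC0, 9 uM final; 60 min, 37 °C. Compound preincubation 10 min, ambient temperature.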
Hits are given with their value; n = inactive; u = inconclusive; x = not tested or not shown; [ ] = dose if it differs, or a comment. Shown are actives, neighbours in structure and some others; about 19% of the full set was active somewhere. Unless noted, calls follow the shape of the dose curve; as a rule, active = well fitted curve in the direction sought with a large enough effect; inconclusive = small, poorly fitted or top-dose-only effect, or another doubt; inactive = no such curve, though single readings can be large; an effect the other way counts as inactive or inconclusive.

SMILES	IL1B secr inh	DT40 TDP1 CPT	DT40 TDP1 no CPT	TGFb SMAD3 inh	HepG2 viability	ASM inhibitor
Cc1cccc(NC(=O)CN2CCN(CC(=O)NCc3ccc(Cl)cc3Cl)CC2)c1C	n	23µM	u	n	n	n
Cc1nc2c(n1C1CCCCC1)C(=O)c1ccccc1C2=O	n	21µM	15µM	u	n	n
OC(c1ccccc1)(c1ccccc1)C1CCN(CCCOc2ccc3c(c2)CCCC3)CC1	-115.1	4.11µM	5.17µM	x	x	x
Cc1ccc2c(C)c(C(=O)NCC3CCOCC3)oc2c1C	u	u	u	n	n	x
O=C(O)c1ccc(C(=O)Nc2cccc3cccnc23)cc1	x	x	x	n	n	x
Cc1cccc(NC(=O)CN2CCN(C(=O)CNC(=O)Cc3cccc4ccccc34)CC2)c1C	n	23µM	10µM	n	n	n
S=C(NCC1CCCO1)Nc1ccc(Cl)cc1Cl (stereo not given)	n	n	n	n	n	n
COC(=O)CSc1ccc(C#N)c(SCC(=O)OC)c1	-105	n	n	n	n	n
Cc1nn(-c2ccccc2)c(Cl)c1C(=O)N(C)CC(=O)Nc1cccc(F)c1	n	u	u	n	n	n
COc1ccc(NC(=O)c2c(NCc3ccc(C)o3)sc3c2CCC(C)C3)cc1 (stereo not given)	x	23µM	9.2µM	u	n	x
COc1ccc(CC(=O)N2CCN(S(=O)(=O)c3cc(Cl)ccc3Cl)CC2)cc1	n	u	n	u	n	n
S=C(NCc1ccncc1)NC1CCCCC1	n	n	u	n	n	n
C#CCN(C[C@@H]1[C@@H](OC(=O)NCC2CCCCC2)[C@@H](OC(=O)NCC2CCCCC2)Cn2c(=O)n(CCCCCC)c(=O)n21)S(=O)(=O)c1ccc(C)cc1	n	u	6.51µM	n	n	x
O=C(NC1CCCC1)C(c1ccccn1)N(C(=O)c1csnn1)c1ccccc1Cl (stereo not given)	n	n	n	n	n	n
CN1c2ccccc2C2(C)CCCC3=Cc4cccc([N+](=O)[O-])c4OC312 (stereo not given)	n	u	16µM	n	n	n
Cc1ccc(-n2[nH]c(C)c(C=Nc3ccc(S(=O)(=O)Nc4nc(C)cc(C)n4)cc3)c2=O)c(C)c1	n	u	n	n	n	n
O=C(CCCN1C(=O)C(=Cc2ccc3c(c2)OCO3)SC1=S)Nc1ccc(C(=O)O)c(O)c1	n	u	n	n	n	x
S=c1[nH]cc(-c2ccccc2)n1-c1ccccc1Cl	n	u	u	n	n	n
S=C1NC[C@H](c2ccccc2)N1CCCCC1CCCCC1	n	u	u	18µM	11µM	n
O=C(Nc1cc(-c2ccccc2)nn1-c1ccccc1)c1ccccc1F	n	u	u	n	n	n
COc1cccc2c(=O)c(C(=O)NCc3cccs3)c[nH]c12	n	n	6.5µM	n	n	n
Cc1ccccc1C[n+]1cccc2ccccc21	n	u	15µM	n	n	n
CCC1(C)Cc2c(sc3nc(SC)n(-c4ccc(C)cc4)c(=O)c23)CO1 (stereo not given)	x	u	15µM	u	n	x
Cc1ccc(NC(=O)CC2OC(=O)c3ccccc32)cc1S(=O)(=O)N1CCOCC1 (stereo not given)	n	n	n	n	n	n
CCCCCCNC(=O)c1cn(CC)c2cc(N3CCN(C)CC3)c(F)cc2c1=O	-55	21µM	26µM	u	13µM	n
SMILES	IL1B secr inh	DT40 TDP1 CPT	DT40 TDP1 no CPT	TGFb SMAD3 inh	HepG2 viability	ASM inhibitor
COc1ccccc1Nc1nc(NCC(C)C)nc(N)c1[N+](=O)[O-]	n	u	26µM	n	n	n
COc1cccc(/C=C/c2nc(C#N)c(N3CCC(C(N)=O)CC3)o2)c1	x	n	n	n	n	x
COc1ccccc1C(=O)N(Cc1nc(-c2cccc(C)c2)no1)C(C)C	x	21µM	u	n	n	x
CC[C@@]1(C(=O)OC)N[C@H](CN(C)S(=O)(=O)c2ccc(-c3ccccc3)cc2)[C@@H]2C(=O)N(C)C(=O)[C@@H]21	n	u	u	n	n	n
O=C(CCc1ccccc1)NNC(=O)COc1ccccc1Cl	n	n	n	n	n	n
Cc1ccc(NC(=O)CN2CCN(S(=O)(=O)c3ccc4c(c3)OCCO4)CC2)c(C)c1	n	n	u	n	n	x
Cc1cc(C)c2c(c1)c1nnc(SCCN3CCCCC3)nc1n2C	-72	u	21µM	n	n	n
Cc1cccc(CSCC(=O)NCc2ccc(S(N)(=O)=O)cc2)c1	n	n	n	n	n	n
O=S(=O)(c1cccs1)N1CCN(c2nc(-c3cccs3)nc3ccccc23)CC1	x	u	20µM	x	x	x
COc1ccc(OCc2nc3ccc(S(=O)(=O)Nc4ccccc4Cl)cc3[nH]2)cc1	-51	u	u	n	n	n
Cc1cc(OC(C)C(=O)N(Cc2ccco2)Cc2ccccc2F)cc(C)c1Cl (stereo not given)	x	21µM	13µM	u	n	x
CCN1CCN(C(=O)C2CCCN(S(=O)(=O)c3cccc4nsnc34)C2)CC1 (stereo not given)	n	n	n	u	n	n
CCOc1ccc(NC(=O)c2ccc3c(c2)nnn3C2CCCC2)cc1	x	n	u	u	n	x
Cc1cc(C=O)cc(C)c1[N+](=O)[O-]	x	u	u	n	n	x
Clc1ccccc1NN(Cc1ccccn1)c1ccccc1Cl	n	u	23.1µM	u	n	x
COc1ccc(CN2C(=O)C(CC(=O)NCc3cccc4ccccc34)CC(C(=O)N(C)C)=C2C)cc1 (stereo not given)	n	n	n	n	n	x
CCOc1ccc(N2C(=O)S/C(=C\c3ccc(O)c(OCC)c3)C2=O)cc1	-53	n	16µM	n	n	n
O=CN1CCCN(C(=O)CC2C(=O)NCCN2Cc2cccc(Oc3ccccc3)c2)CC1 (stereo not given)	n	n	n	n	n	n
Cc1ccc2c(c1)N(C(=O)CCC(=O)NC1CCN(Cc3ccccc3)CC1)CC(C)O2 (stereo not given)	n	20.6µM	u	n	n	n
CCC(CC)C(=O)c1c[nH]c(C(=O)NC2CCCCCC2)c1	-66	n	n	n	n	n
CCOC(=O)c1ccccc1NC(=O)c1c(C)oc2ncnc(N3CCOCC3)c12	x	u	21µM	n	n	x
CCC/C(=C1/c2ccccc2C(=O)N1c1ccccc1)c1cnc(OC)nc1	n	u	n	13µM	n	n

Assay outcomes: PubChem BioAssay, National Center for Advancing Translational Sciences (NCATS)
